Molecules are shown by their SMILES. The whole screen tested about 360,000 compounds, of which about 1,300 (0.36%) were called active. This is one part of a sample in which actives are shown more often than they occur. Values without a mark were called inactive.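 Rule for the calls: active = corrected activity change at or below -50% at 5 µM; inactive = the rest.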

This test is described as follows: KKLEB cell viability reduction – uHTS, fluorescence assay plates, cytotoxicity control for CF NF-kB inhibitor project, primary screen (AID 602141). To be noted: KKLEB CF airway cells viability, ATPlite luminescence, overnight; at 5 µM; active compounds read low; cells stimulated with P. aeruginosa culture filtrate. For orientation: Cellular ATP, detected with luciferase, serves as a proxy for viable cell number.
In the case of `CC(=O)NC(C(=O)NCC(N)=O)C(C)C` (stereo not given), the activity change (cytotoxicity) was -4.4%.

Take `Cc1ccc(CS(=O)(=O)c2ncc(Cl)c(C(=O)Nc3nnc(C)s3)n2)cc1`: the activity change (cytotoxicity) was -93.7% (active).

As for `CN1c2ccc(C=O)c3c(C=O)ccc(c23)N(C)C1(C)C`, the activity change (cytotoxicity) was -67.5% (active).

On to `COc1ccc(NC(=O)Cn2c(-c3ccc(OC)cc3)cn(-c3ccc(C)cc3)c2=O)cc1`, for which the activity change (cytotoxicity) is 12.5%.

Take `COc1cccc(OC)c1C(=O)Nc1ccc(Cc2ccncc2)cc1`: the activity change (cytotoxicity) is -3.9%.

Regarding `CC(=O)OC(C)C[N+](C)(C)C` (stereo not given), the activity change (cytotoxicity) is 3.7%.

With `COC(=O)c1ccc(S(=O)(=O)NCc2ccccc2)n1C`, the activity change (cytotoxicity) was 9.6%.

With `Oc1ccc(Br)cc1/C=N/Nc1ccccn1`, the activity change (cytotoxicity) is -94.7% (active).

For the compound `COc1ccc(NS(=O)(=O)c2ccc(N3CCOCC3)c(NC(=O)/C=C/C(=O)O)c2)cc1`, the activity change (cytotoxicity) is 17.8%.

`Cc1csc(NC(=O)CSc2nc(=O)cc(N)n2-c2ccc(F)cc2)n1`: the activity change (cytotoxicity) was -0.9%.

Regarding `COc1ccc(NC(=O)/C(Cl)=C(/Cl)S(=O)Cc2ccc(C)cc2)cn1` (stereo not given), the activity change (cytotoxicity) was -105% (active).

On to `COc1cccc(NCCC(=O)c2cccc([N+](=O)[O-])c2)c1`, for which the activity change (cytotoxicity) was 1.2%.

On to `N#CCCN(C(=O)Nc1ccc(Cl)c(Cl)c1)C1CCCCC1`, for which the activity change (cytotoxicity) is 11.3%.

Turning to `CCNC(=O)CC1C(=O)N(c2ccc(F)cc2)C(=O)N1CCc1sccc1C` (stereo not given), the activity change (cytotoxicity) is 15.4%.

In the case of `Cc1cc(NC(=O)CSc2nc(C(C)C)nc3sc4c(c23)CCC(C)C4)no1` (stereo not given), the activity change (cytotoxicity) was -1.3%.

On to `CC(C)c1ccc(/C=C2\NC(=O)NC2=O)cc1`, for which the activity change (cytotoxicity) was 11.8%.

For the compound `O=C(Nc1cccc2ccccc12)c1[nH]c(-c2ccccc2)c2c1C(=O)N(C1CC1)C2=O`, the activity change (cytotoxicity) is -52.9% (active).

`Cc1ccc(CNC(=O)COc2ccc(S(=O)(=O)NC(C)C)cc2)cc1`: the activity change (cytotoxicity) is -0.1%.

Regarding `CCOC(=O)C1CCCN(C(=O)C2CCN(c3nnc(-n4cccc4)s3)CC2)C1` (stereo not given), the activity change (cytotoxicity) was -8.3%.

For `O=C(CSc1nc2nccnc2c(=O)n1Cc1cccs1)Nc1ccccc1F`, the activity change (cytotoxicity) is -10.3%.

For the compound `CCCOc1ccc(C(=O)C(CCC(CNCC)C(=O)c2ccc(OCCC)cc2)CNCC)cc1` (stereo not given), the activity change (cytotoxicity) was -58.6% (active).

In the case of `CCOC(=O)NC(=O)C(=CNc1cccc(OC)c1)C(=O)NC(=O)OCC`, the activity change (cytotoxicity) is 17.8%.

Consider `COc1ccccc1NC(=O)CSc1nnc(CNC(=O)c2ccccc2F)o1`, for which the activity change (cytotoxicity) was -0.3%.

Consider `Cc1cnc(C(=O)Oc2cccc(Cl)c2Cl)cn1`, for which the activity change (cytotoxicity) is 14.6%.

On to `CS(=O)(=O)N(CC(=O)N/N=C/c1ccccn1)c1ccc(Oc2ccccc2)cc1`, for which the activity change (cytotoxicity) is 1.8%.

On to `CCCNC(=O)c1c(Cl)cnn1-c1ccc(C)cc1`, for which the activity change (cytotoxicity) was 8.9%.

Turning to `COc1ccc(C(C(=O)NC2CCCCC2)N(C(=O)CCl)c2ccccc2Cl)cc1` (stereo not given), the activity change (cytotoxicity) is 4.1%.

Turning to `Cn1ccnc1-c1nnn(-c2ccc(F)cc2)n1`, the activity change (cytotoxicity) is -12.5%.

Turning to `O=C(CCl)Nc1ccc(Sc2ccc(NC(=O)CCl)cc2)cc1`, the activity change (cytotoxicity) is -68.5% (active).

Consider `O=C(NCC(F)(F)F)c1ccc(S(=O)(=O)NCCc2ccc3c(c2)OCCO3)cc1`, for which the activity change (cytotoxicity) is 19.2%.

`COc1cc(NC(=O)c2ccccc2NS(=O)(=O)c2ccc(Cl)s2)cc(OC)c1`: the activity change (cytotoxicity) was -57.2% (active).

For the compound `CCOC(=O)C1(Cc2cccc(OC)c2)CCN(Cc2csc(C(C)=O)c2)CC1`, the activity change (cytotoxicity) was -6%.

For the compound `Cc1cccc(C(=O)O)c1[N+](=O)[O-]`, the activity change (cytotoxicity) was 14%.

For `O=C(Cc1ccc(Cl)c(Cl)c1)Nc1ccc(SC(F)F)cc1`, the activity change (cytotoxicity) is -64.7% (active).

As for `O=C(/C(=N\O)n1cncn1)c1ccc(Br)cc1Br`, the activity change (cytotoxicity) is -5.9%.

For `C[C@H]1CN([C@@H](C)CO)C(=O)CCCn2cc(nn2)CO[C@@H]1CN(C)S(=O)(=O)c1cccc(C#N)c1`, the activity change (cytotoxicity) was 4.9%.

For `Cc1ccc2c(c1)N(CC(=O)N1CCC(O)CC1)C(=O)CO2`, the activity change (cytotoxicity) is 7.7%.

For the compound `O=C(NCC1CCCO1)c1cc2c([nH]c3ccccc32)c(-c2ccc(F)cc2)n1` (stereo not given), the activity change (cytotoxicity) is -5.3%.

For the compound `COC(=O)c1ccccc1NC(=O)c1cncc(Br)c1`, the activity change (cytotoxicity) is 16%.

On to `C=CCn1c(C2CC(=O)N(c3ccc(C)cc3)C2)nc2ccccc21` (stereo not given), for which the activity change (cytotoxicity) was 1.2%.

Regarding `COCCN(C(=S)Nc1ccccc1OC)C1CCN(C(C)C)CC1`, the activity change (cytotoxicity) was -3.5%.

Consider `C=CCNC(=S)NNC(=O)COc1c(Cl)cc(Cl)cc1Cl`, for which the activity change (cytotoxicity) is -16.4%.

On to `O=C(NCC(=O)N1CCN(c2ccccc2F)CC1)c1cccs1`, for which the activity change (cytotoxicity) was 10.7%.

As for `COc1ccc(C(CCN(Cc2ccc(OC)c(OC)c2)C(=O)CCl)c2ccccc2)cc1` (stereo not given), the activity change (cytotoxicity) is -76.9% (active).

For `O=[N+]([O-])c1cc(S(=O)(=O)Nc2cccc(Cl)c2)ccc1N=Nc1c(O)[nH]c2ccccc12`, the activity change (cytotoxicity) was -80% (active).

Regarding `COc1ccc(NC(=O)COC(=O)C2COc3ccccc3O2)cc1` (stereo not given), the activity change (cytotoxicity) was 12.9%.

Turning to `O=C(Nc1cccc(Cl)c1)Nc1ccccc1NS(=O)(=O)c1cccs1`, the activity change (cytotoxicity) was 13.5%.

`c1ccc(CSc2ncnc3c2sc2nc(N4CCOCC4)c4c(c23)CCCC4)cc1`: the activity change (cytotoxicity) is -51% (active).

As to `COc1cccc2c1C(=O)c1c(O)c3c(c(O)c1C2=O)CC(O)(C(C)=NNC(=O)c1ccc(Cl)c(Cl)c1)CC3OC1CC(N)C(O)C(C)O1` (stereo not given), the activity change (cytotoxicity) is -53.3% (active).

Regarding `COC(=O)C1=C(NC(=O)C(C)(C)C)CCS1`, the activity change (cytotoxicity) is 2.3%.

Consider `O=C(CCl)N(Cc1cccc([N+](=O)[O-])c1)c1cccc(Cl)c1`, for which the activity change (cytotoxicity) was -96.2% (active).

In the case of `Cc1ccc2nc(-c3ccc(Br)cc3)cn2c1`, the activity change (cytotoxicity) was -30%.

For the compound `Cc1ccc(C)c(NC(CC(=O)c2ccccc2)C(=O)OCC(=O)c2cccs2)c1` (stereo not given), the activity change (cytotoxicity) is 5.7%.

Regarding `COc1ccc(C(CC(=O)Nc2ccc(C)cc2)NC(=O)C(F)(F)F)cc1` (stereo not given), the activity change (cytotoxicity) was 6.9%.

With `Cc1cccc(-n2ncc(Cl)c(Cl)c2=O)c1`, the activity change (cytotoxicity) was -97.1% (active).

For the compound `CCCCn1c(N)c(N(CC(C)C)C(=O)CN(C)S(=O)(=O)c2ccc(F)cc2)c(=O)[nH]c1=O`, the activity change (cytotoxicity) was 1.7%.

As for `CC(CN1CCCCC1)OC(=O)c1ccccc1Cl` (stereo not given), the activity change (cytotoxicity) is 0.5%.

On to `Cc1cc(C)c2c(=O)n3c(nc2c1)C(CC(C)C)NC(=O)c1cc2ccccc2cc1-3` (stereo not given), for which the activity change (cytotoxicity) was -9%.

For `O=C1/C(=C\c2ccc([N+](=O)[O-])cc2)CS(=O)(=O)C/C1=C/c1ccc([N+](=O)[O-])cc1`, the activity change (cytotoxicity) is -101% (active).

Regarding `CCOc1ccccc1NS(=O)(=O)c1cc2c3c(c1)C(C)C(=O)N3CCC2` (stereo not given), the activity change (cytotoxicity) is 7.2%.

With `COCCCNC(=O)C1CC(=O)N(CCc2ccc(F)cc2)C1` (stereo not given), the activity change (cytotoxicity) is 1.6%.

On to `CCN(CC)c1nc(-c2ccccc2)cc(C(F)(F)F)c1C#N`, for which the activity change (cytotoxicity) was 9.1%.

Consider `CCN(CC)CCn1c(/N=C/c2cc(Br)ccc2O)nc2ccccc21`, for which the activity change (cytotoxicity) is 2.8%.

As to `O=C(CCN1C(=O)[C@@H]2Cc3ccccc3CN2C1=O)NCc1ccccc1`, the activity change (cytotoxicity) is -2.4%.

Consider `CC(=O)N(CN1C(=O)C2CC=CCC2C1=O)c1cccc(Cl)c1` (stereo not given), for which the activity change (cytotoxicity) was 8.7%.

For the compound `C=C(C)C(=O)O[C@H]1C/C(C)=C\C(=O)/C=C(\C)[C@H](O)[C@@H]2OC(=O)C(=C)[C@@H]21`, the activity change (cytotoxicity) is -78.6% (active).

Take `Cc1ccc(S(=O)(=O)N(CC(=O)Nc2cccc([N+](=O)[O-])c2)Cc2ccc(Cl)cc2)cc1`: the activity change (cytotoxicity) was 10.5%.

Take `CC(C)CCOc1ccc(C(=O)C[N+]2(C)CCOCC2)cc1`: the activity change (cytotoxicity) was 1.8%.

Regarding `c1ccc2c(c1)OCC(c1nn3cnnc3s1)O2` (stereo not given), the activity change (cytotoxicity) is 0.1%.

For the compound `O=C(Nc1ccccc1Cl)c1ccccc1S(=O)(=O)c1ccccc1[N+](=O)[O-]`, the activity change (cytotoxicity) is 4.2%.

For `O=C1CN(C(=O)c2ccccc2F)C(c2ccc(F)cc2)c2cc(F)ccc2N1` (stereo not given), the activity change (cytotoxicity) is 11.6%.

As for `CC(=O)c1cccc(-c2cnc3c(NC=O)cc(-c4ccc(N(C)C)cc4)cn23)c1`, the activity change (cytotoxicity) was -27.1%.

Regarding `COc1ccccc1CNC(=O)COC(=O)c1sc(C)nc1C`, the activity change (cytotoxicity) was 5.6%.

With `CC(C)Nc1nc(NCCOc2ccccc2Cl)c2sccc2n1`, the activity change (cytotoxicity) is -5.6%.

Turning to `CN(Cc1ccccc1)S(=O)(=O)c1nnc(NC(=O)c2ccccc2F)s1`, the activity change (cytotoxicity) was -8.6%.

Turning to `O=C(Nc1cc(S(=O)(=O)N2CCCCC2)ccc1Cl)C1COc2ccccc2O1` (stereo not given), the activity change (cytotoxicity) was -14%.

Turning to `CCCSc1nc2sc3c(c2c(=O)n1-c1ccc(OC)cc1)CCN(C)C3`, the activity change (cytotoxicity) was 6.6%.

With `CCOc1ccc(-c2cc(C(=O)N/N=C/c3ccc(O)cc3)c3ccccc3n2)cc1`, the activity change (cytotoxicity) is -15.6%.

In the case of `O=C(COC(=O)/C(=C/c1cccs1)c1cccs1)NCc1ccccc1Cl`, the activity change (cytotoxicity) is 4.5%.

`C=CCOc1nc2c(c(=O)n(C)c(=O)n2C)n1Cc1ccc(Cl)cc1Cl`: the activity change (cytotoxicity) was 9.5%.

Consider `Cc1cc2c(C)nc(N/N=C/c3ccccc3)nc2o1`, for which the activity change (cytotoxicity) is 16.3%.

Regarding `O=C(NCc1ccncc1)c1ccc(NS(=O)(=O)c2cccc([N+](=O)[O-])c2)cc1`, the activity change (cytotoxicity) was -3%.

For `CCn1cc(NC(=O)Nc2ccc(OC)c(OC)c2)c(C(N)=O)n1`, the activity change (cytotoxicity) was -3.5%.

For the compound `O=C(CNC(=O)c1cc(S(=O)(=O)N2CCOCC2)ccc1N1CCCC1)Nc1ccc(F)c(F)c1`, the activity change (cytotoxicity) was 8%.

Regarding `C[C@@H]1CN([C@H](C)CO)C(=O)c2cc(NC(=O)NC3CCCCC3)ccc2O[C@H]1CN(C)S(C)(=O)=O`, the activity change (cytotoxicity) was 2.2%.

As to `CCN1CCC(O)(/C=C/c2ccc(C)cc2)C(C(=O)/C=C/c2ccc(C)cc2)C1` (stereo not given), the activity change (cytotoxicity) was -73.7% (active).

With `Cc1c2cn[nH]c(=O)c2c(C)n1Cc1ccc(F)cc1`, the activity change (cytotoxicity) was -2.2%.

For `COc1ccc(CCNC(=O)CN(c2ccccc2)S(C)(=O)=O)cc1OC`, the activity change (cytotoxicity) was 8.4%.

On to `CCCN(CCC)C(=S)Nc1cc(C(=O)OC)ccc1C(=O)OC`, for which the activity change (cytotoxicity) was -5.9%.

On to `COC(=O)c1cc(NC(=O)c2nn(C)c(=O)c3ccccc23)cc(C(=O)OC)c1`, for which the activity change (cytotoxicity) is -11.1%.

(Values after PubChem BioAssay AID602141 (Sanford-Burnham Center for Chemical Genomics, 2011).)
